Shown are actives, neighbours in structure and some others; about 21% of the full set was active somewhere.
HCMV antiviral – human cytomegalovirus inhibition; HFF cells, HCMV-luciferase reporter, 72 h; stronger effect = lower value; activity change, negative = inhibition, % at 57.5 µM; actives 4.5% (n = 410,000); AID 1259415; in the data active = activity change below about -60%; inconclusive = no clear call, values can overlap the other calls; inactive = above about -39%; note: % is set by controls: 0 for no effect and ±100 for the full control effect
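Steps: HFFs plated, 16 h 37C; compounds added; HCMV-luciferase added to MOI 1 PFU/cell; 72 h 37C; OneGlo reagent, 5 min room temperature; luminescence read, normalized to controls.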
Pf growth 48h – P. falciparum growth inhibition at 48 hours (one generation) | P. falciparum luciferase growth in erythrocytes, 48 h | Potency, µM (titrated, usually from 28.7 µM), for inactives: top-dose activity change, negative = inhibition, actives largely listed as inhibitors | actives 5.9% (n = 310,000) | AID 504832; note: potency is the fitted concentration of half-maximal effect; % is set by controls: 0 for no effect and ±100 for the full control effect
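A one-generation exposure of luciferase-tagged malaria parasites in RPMI 1640/Albumax erythrocyte culture, 37 C and 5% CO2. Inhibition is inferred from decreased luminescence after adding detection reagent.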
Shiga inhibitor – inhibitors of Shiga toxin in Vero cells; Vero cells, Shiga toxin protein synthesis inhibition reporter; inhibition, % at 38.7 µM; actives 9.2% (n = 290,000); AID 2315; in the data active = inhibition mostly above about 28%, no sharp cut-off; inactive = mostly below about 43%; note: 0% is about no effect
Pf growth 96h – P. falciparum growth inhibition at 96 hours; P. falciparum luciferase reporter growth, 96 h; Potency, µM (series often up to 28.7 µM), without a hit: at the highest dose activity change, negative = inhibition, hits mostly inhibitors; actives 6.9% (n = 320,000); note: potency is the fitted concentration of half-maximal effect; % is set by controls: 0 for no effect and ±100 for the full control effect
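96 h incubation, 37 C, 5% CO2, of luciferase-reporter P. falciparum-infected RBCs (2% hematocrit, 0.05% parasitemia final) with test compounds; endpoint luminescence.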
HCV inh – HCV inhibition; Huh7.5.1 HCVcc-Cre infection, luciferase reporter, 44 h; AID 651820; actives 3.4% (n = 340,000); Potency, µM (series often up to 41.8 µM), inactives show top-dose activity change, negative = inhibition, hits mostly inhibitors; note: potency is the fitted concentration of half-maximal effect; % is set by controls: 0 for no effect and ±100 for the full control effect
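Reporter virus HCVcc-Cre (~0.5 moi) infects cells exposed to compound; seeding density 1,000 cells/well with 4 h settling beforehand. Luminescence, 15 sec read, taken 44 h post-infection following a 15 min RT substrate incubation.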
CHX counter – counter-screen hit for Shiga toxin inhibitors, cycloheximide; cell reporter, cycloheximide protein synthesis inhibition counterscreen; max response, %; actives 12% (n = 300,000); AID 2314; in the data active = max response mostly above about 13%, no sharp cut-off; inactive = mostly below about 14%; note: read at 38.3 µM for the half of the compounds with a filed dose; 0% is about no effect
An asterisk follows results filed as active; i = inactive; ? = inconclusive; · = not tested or not shown; + = active, no number. Unless noted, calls come from the whole dose curve; as a rule, active = well fitted inhibition curve with a large enough effect; inconclusive = small, poorly fitted or top-dose-only effect, or another doubt; inactive = no such curve, though single readings can be large or run the other way.

SMILES | HCMV antiviral | Pf growth 48h | Shiga inhibitor | Pf growth 96h | HCV inh | CHX counter
COc1cccc(CN(C)C(=O)CNC(=O)c2ccc(-c3ccccc3)cc2)c1OC | -71* | ? | -6 | ? | 3.2µM* | 1
CN(C)c1ccc(CNC(=O)c2cnc(N3CCN(Cc4cccc(C(F)(F)F)c4)C3=O)o2)cc1 | -14 | · | · | · | · | ·
O=c1oc2ccccc2c2oc3cc(O)c(O)cc3c12 | -8 | 32% | 26* | 71% | -21% | 24*
Nc1nc(-c2ccc(Cl)cc2)cs1 | 52 | · | · | · | · | ·
O=C(NCc1ccco1)c1cccc(-c2nnc(-c3ccccc3)o2)c1 | -15 | ? | 49* | · | ? | 22*
O=C(c1cccc(Cl)c1)N1CCCc2ccccc21 | -22 | 1% | · | -3% | -2% | -3
CN(C)S(=O)(=O)c1cccc(C(=O)OCC(=O)Nc2sccc2C(N)=O)c1 | 35 | 1.9µM* | -20 | 3.7µM* | ? | -5
COc1cc(OC)cc(C(=O)N[C@H](C(=O)Nc2ccccc2N2CCOCC2)C(C)C)c1 | 8 | · | -11 | 8.3µM* | ? | 6
N#Cc1nc(Cc2cccc3ccccc23)oc1NCC1CCCO1 (stereo unspecified) | 62 | · | -4 | 7.4µM* | · | -1
CC1CCN(c2nc(N(C)c3ccccc3)nc(N)c2[N+](=O)[O-])CC1 | 30 | ? | 27 | 2% | ? | 11*
CS(=O)(=O)N1CCN(c2ccccc2NC(=O)c2cccc3ccccc23)CC1 | ? | ? | 9 | ? | -11% | 0
Cn1c(SCC(=O)N/N=C/c2cccs2)nc2ccccc21 | -9 | 10% | 3 | 14% | 7% | 12
Cc1ccccc1COc1ccc(/C=C(\C#N)C(N)=O)cc1 | 7 | 11% | 62 | ? | 25% | 16
COc1ccc(-c2nc(CCNC(=O)c3ccco3)cs2)cc1OC | -101* | ? | 16 | ? | ? | 9
COc1cc(Cl)c(C)cc1NC(=O)c1cc(CN2CCOCC2)on1 | -1 | · | · | · | · | ·
COC(=O)CCC(=O)c1oc2ccc(Br)cc2c1N | ? | i | + | 4% | 6% | 41*
O=C(Cn1c(=O)c2sccc2n(CC(=O)Nc2ccc(Cl)cc2Cl)c1=O)NCCc1ccccc1 | -7 | · | · | · | · | ·
N/C(=N\OC(=O)Cc1cccs1)c1ccc(Cl)cc1 | 31 | 37% | 41* | 53% | 8% | 31*
CCn1ccnc1CN(C)Cc1nc(-c2ccccc2)no1 | 15 | 19% | 55* | ? | -4% | 35*
O=C(C[n+]1ccsc1)c1ccccc1 | 16 | -7% | 13 | 2% | 28% | 7
Cc1cccc(NC(=O)CSc2ccc(-c3ccco3)nn2)c1 | -26 | 18% | 17 | 26% | ? | 20*
Cc1cc(C)nc(N/N=C/c2sccc2C)n1 | -80* | 22% | 77* | ? | -25% | 26*
O=C(O)C(Nc1nc(C(F)(F)F)nc2ccccc12)c1ccccc1 (stereo unspecified) | -1 | ? | 0 | 36% | 3% | 1
COc1ccc(S(=O)(=O)N2CCC(C(=O)Nc3ccc(F)cc3)CC2)c2cccnc12 | -31 | 1µM* | -10 | 0% | ? | 2
CCNc1nc(C#N)nc2c1ncn2-c1cc(F)cc(F)c1 | -9 | 1.7µM* | · | ? | · | ·
SMILES | HCMV antiviral | Pf growth 48h | Shiga inhibitor | Pf growth 96h | HCV inh | CHX counter
O=C(COC(=O)c1nc(Cl)c(Cl)c(Cl)c1Cl)NCc1ccccc1 | 8 | -2% | · | 28% | ? | ·
CN1C(=O)C(n2ccc3ccccc32)c2cc(OC(F)(F)F)ccc21 (stereo unspecified) | -9 | · | · | · | · | ·
O=C(CCN1C(=O)c2cccc3cccc(c23)C1=O)Nc1ccccc1 | 19 | 17% | -4 | ? | ? | 10
O=C(COC(=O)CC1CCCC1)Nc1ccc(Br)cc1F | -19 | · | · | · | 9% | ·
COc1cccc(OC)c1C(=O)Nc1cccc(-c2nc3cc(C)cc(C)c3o2)c1 | -12 | · | · | · | · | ·
COc1ccc(-n2c(=O)[nH]cc(C(=O)Nc3ccc4c(c3)OCCO4)c2=O)cc1 | -9 | 17% | 36 | 30% | 9% | 4
CC(C)CNc1cc(N2CCCC2)ccc1[N+](=O)[O-] | -38 | 17% | -7 | 103% | 4µM* | -2
COCCCC1CCN(C(=O)C2CCC(=O)N(CC3CCCCC3)C2)CC1 (stereo unspecified) | 4 | 2% | 3 | 1.5µM* | · | -3
Cc1cccc(NCCC(=O)c2ccc([N+](=O)[O-])cc2)c1C | 9 | 6% | 11 | 38% | -7% | 3
COc1ccc(OCc2cc(C(=O)NCC3CCOCC3)no2)c(Cl)c1 | 54 | 8% | 54* | ? | -18% | 51*
CC1(C)C2CC=C(/C=N/NC(=O)c3ccc(O)cc3)C1C2 (stereo unspecified) | -34 | -5% | 68 | -15% | -4% | 15*
CC(Oc1ccc(F)cc1)C(O)CCN(C)C (stereo unspecified) | -28 | 265% | -34 | 14% | 11% | -2
CCOCCC(=O)Nc1ccc2c(c1)c(=O)n(C)n2-c1ccccc1F | -13 | · | · | · | · | ·
CC(CCc1ccccc1)NC(=O)Cc1cccs1 (stereo unspecified) | -2 | 0% | 9 | 26% | -2% | 2
Cc1ccc(NC(=O)c2cc3c(s2)CCCC3)cc1 | 6 | 207% | 104* | 196% | -16% | 54*
C[C@H]1[C@@H](c2ccccc2)Oc2ccc(Cl)cc2S(=O)(=O)N1Cc1cccc(Cl)c1 | -9 | · | · | · | · | ·
CC(C)n1cc(CN2CCN(CCc3ccccc3)C(CCO)C2)cn1 (stereo unspecified) | 59 | 16% | 30 | 15µM* | 3% | -1
COc1ccc(Cl)cc1NC(=O)c1cnc2n(c1=O)CCS2 | 7 | 17% | -4 | 10% | 4% | 3
O=C(c1ccc(CSc2nc3ccncc3n2Cc2ccccc2)cc1)N1CCCCCC1 | 14 | · | · | · | · | ·
O=Cc1c(N2CCCCC2)nc2ccccn2c1=O | ? | ? | -20 | ? | 12% | -1
COc1ccc(OC)c(Nc2nc(-c3cccs3)cs2)c1 | 67 | 1% | 17 | · | 14µM* | 23*
O=S(=O)(NCCOCCNS(=O)(=O)c1ccccc1)c1ccccc1 | 22 | 31% | -19 | 0% | 8% | 7
Clc1cccc(Cl)c1Cn1ccc(C2CC2)n1 | -31 | i | 64* | 111% | 5% | 41*
CN(C)C(=O)c1ccc(Nc2nc(-c3cccs3)nc3ccccc23)cc1 | ? | 10µM* | 24 | 10µM* | 2.8µM* | 6
Cn1c(SCC(=O)N2CCN(Cc3ccccc3)CC2)nnc1-c1ccncc1 | -33 | 9% | -9 | 2.9µM* | -16% | -2
Cc1ccc(CCC(=O)Nc2ccc(Cl)cc2Cl)o1 | -66* | · | · | · | · | ·

Screening data deposited in PubChem BioAssay by National Center for Advancing Translational Sciences (NCATS).
